# Compounds without any hit were thinned out: in the full panel of roughly 83,000, 20% have a hit.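 Activity criterion: percent growth below 10, measured after cells in 96-well plates were exposed to a single compound concentration for 48 hours.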 Unmarked numbers belong to inactive results. Active and inactive are the calls of the source.
# Key:
# Assay in all cases: NCI-60 one-dose screen, 48 h (100 = growth as untreated, 0 = no growth, -100 = all killed)
# Conditions in all cases: 10 µM unless noted
# HCT-15 colon = test system: HCT-15 colon
# HT29 colon = test system: HT29 colon
# SNB-75 CNS = test system: SNB-75 CNS
# SNB-19 CNS = test system: SNB-19 CNS
# U251 CNS = test system: U251 CNS
# PC-3 prostate = test system: PC-3 prostate
# SK-MEL-5 melanoma = test system: SK-MEL-5 melanoma
# UACC-62 melanoma = test system: UACC-62 melanoma
# LOX IMVI melanoma = test system: LOX IMVI melanoma
# SK-MEL-28 melanoma = test system: SK-MEL-28 melanoma
SMILES,growth (HCT-15 colon),growth (HT29 colon),growth (SNB-75 CNS),growth (SNB-19 CNS),growth (U251 CNS),growth (PC-3 prostate),growth (SK-MEL-5 melanoma),growth (UACC-62 melanoma),growth (LOX IMVI melanoma),growth (SK-MEL-28 melanoma)
CCCCSc1ncnc2c1ncn2C1CCCCO1 (stereo not given),102%,109%,104%,103%,99.9%,99.5%,104%,99.6%,101%,119%
c1coc(CNc2c3ccccc3nc3ccccc23)c1,44.2%,35.1%,81.5%,62.8%,65.1%,67%,84.3%,66.1%,37.1%,97.7%
CCOCCNc1ccc(S(=O)(=O)c2ccc(N)cc2)cc1N,109%,114%,96.7%,114%,98.2%,111%,102%,95.1%,91.1%,112%
O=S(=O)(Cc1ccc(Cl)cc1Cl)c1ccc(Cl)cc1,31.8%,9.72% (active),18.8%,44%,25.8%,31.1%,39.8%,44.6%,15.7%,65.9%
CCN(CC)c1cc(C)c(Cc2c(OC)ccc3ccccc23)cc1C,97.8%,73.7%,91.1%,93.2%,94.9%,83.9%,99.4%,79.8%,94.9%,100%
Cc1nc(N)nc2c1CCC(Nc1ccccc1)S2 (stereo not given),100%,104%,98.3%,111%,103%,90.6%,99.1%,108%,97%,114%
COc1cccc(NC(=O)OC(C)C)c1,96.3%,105%,96.7%,116%,94.9%,93.5%,109%,108%,102%,108%
C=C(C)[C@@H]1CC[C@]2(C(=O)O)CC[C@]3(C)[C@H](CC[C@@H]4[C@@]5(C)C[C@@H](CC#Cc6ccc(C(C)=O)s6)[C@H](O)C(C)(C)[C@@H]5CC[C@]43C)[C@@H]12,33.4%,34.5%,71.1%,75.7%,32.3%,26%,43.3%,52.3%,65%,76.5%
OC(CCCCCCCCC(O)CN1CCc2ccccc2C1)CN1CCc2ccccc2C1 (stereo not given),95.1%,114%,95.4%,105%,101%,98.9%,95.2%,101%,96.4%,108%
CCOC(=O)c1ccc2c(c1)nc(-c1ccc(Cl)cc1)n2-c1cc(C(C)(C)C)[nH]n1,20.2%,18.5%,18.2%,48%,33.6%,48.7%,0.494% (active),25.5%,27.8%,36.2%
CCOC(=O)Nc1ccc2nc(Sc3ccc(Cl)cc3)sc2c1,25.5%,19.4%,-12% (active),48.3%,36.1%,34.3%,6.76% (active),33.8%,47.9%,38.1%
COc1ccc(C(=O)OC2C(OC3C(O)COC(O[C@H]4C[C@H]5[C@@H]6CC=C7C[C@@H](O)CC[C@]7(C)[C@H]6CC[C@]5(C)[C@H]4[C@H](C)C(=O)CCC(C)C)C3OC(N)=O)OCC(O)C2O)cc1 (stereo not given in full),6.08% (active),4.99% (active),-10% (active),-28.2% (active),-53.3% (active),-28.1% (active),-86.8% (active),-57.7% (active),-58.3% (active),-59.1% (active)
C=C[C@H]1CCC/C=C/[C@@H]2C[C@H](O)C[C@H]2[C@H](O)/C=C/C(=O)O1,5.82% (active),-51.5% (active),25.8%,22.3%,14.6%,15.1%,-77.7% (active),5.56% (active),-99.1% (active),7.46% (active)
COc1ccc(C(=O)O)cc1.[Ag],102%,103%,110%,106%,103%,77.1%,46.5%,108%,88.7%,110%
COc1cc(C2CC(c3ccc(Cl)cc3)=NN2C(C)=O)ccc1Oc1nc2c(c(=O)n(C)c(=O)n2C)n1C (stereo not given),88.5%,73.8%,75%,59.8%,80.7%,75.6%,55.6%,75.9%,64.5%,86.6%
Cc1ccc(NC(=O)c2cc(NCc3cc(O)ccc3O)ccc2O)cc1,86.3%,82.9%,97.8%,99.8%,95.4%,74%,88.6%,81.9%,94.7%,108%
CSC1=N/C(=C\c2cccc(OCc3ccc(Cl)cc3)c2)C(=O)N1,81.4%,76.7%,82.5%,90.4%,84.5%,76%,77.7%,70.4%,84.2%,100%
Cc1ccc(C(CN(C)C)C(=O)c2ccccc2)cc1 (stereo not given),-12.1% (active),-34.3% (active),54.1%,85.7%,41.7%,32.9%,64.1%,6.99% (active),-6.07% (active),50.7%
COc1ccc(Nc2nc(N)nc3c(=O)[nH]ccc23)cc1,109%,103%,107%,101%,115%,81.5%,111%,111%,102%,124%
CCCCCCCCCCCCC1CCC(=O)O1 (stereo not given),91.7%,90.6%,95%,98.3%,101%,95.8%,99.7%,98.5%,93.5%,96.4%
CCCCCCCCCCCC1=NC(C)(C)CN1CC(C)O (stereo not given),6.24% (active),-48.3% (active),61.8%,96.8%,33.9%,51.4%,34%,-49.4% (active),6.88% (active),59.8%
COc1ccc(C(=O)C(CN(C)C)c2ccc(OC)cc2)cc1 (stereo not given),30.4%,13.2%,64.7%,90.7%,69.2%,39.1%,95.5%,32.1%,31.3%,79%
COc1ccccc1CNCCCN1C(=O)c2ccc3c4c(ccc(c24)C1=O)C(=O)N(CCCOCCCCOCCCN)C3=O,-52.7% (active),-55% (active),-5.57% (active),-11.1% (active),-48.6% (active),3.91% (active),-98.7% (active),-79.8% (active),-34.3% (active),-4.3% (active)
CC(C)(C)[Si](C)(C)OC1[C@@H](O[Si](C)(C)C(C)(C)C)[C@@H](CNC(=O)NC(=O)NC(=O)CCl)O[C@H]1n1cnc2c(NC(=O)Nc3ccccc3)ncnc21 (stereo not given in full),79%,-11.4% (active),80.2%,99.5%,29.7%,11.3%,86.6%,87.7%,-74.5% (active),105%
O=C(/C=C/c1cn(-c2ccccc2)nc1-c1ccccc1)OCc1cn(-c2cccc([N+](=O)[O-])c2)nn1,95.2%,86.3%,74.3%,87.8%,78.3%,67.4%,100%,73.5%,90.1%,92.1%
CC(C)[C@@]12C[C@@H](OC(=O)C3CO3)[C@@](C)(O1)[C@@H]1CC[C@@H](C)[C@H]1[C@@H]2OC(=O)/C=C/c1ccccc1 (stereo not given in full),98.1%,93.9%,80.5%,94.4%,76.1%,86.2%,97.6%,77.4%,88.5%,110%
O=C(CCCN1CCC(O)(c2ccc(Br)cc2)CC1)c1ccc(F)cc1,49.8%,22.1%,67.7%,78.4%,64.4%,69.7%,-1.83% (active),43.6%,53.7%,74.6%
